Compounds with a hit are over-represented: about 2.4% of the library has one in this group of screens.
D2 antagonist: antagonists of human D2 dopamine receptor; HEK293 TREx D2 cells, calcium flux, dopamine EC80; inhibition, % at 10 µM; P14416; 340,000 compounds, 2% hits; AID 485344; in the data active means inhibition above about 30%; inactive means below that, where a call was filed; further: 0% is about no effect
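Compounds are added to dye-loaded, induced HEK293 T-REx cells coupled to calcium release via D2; after a 3 min kinetic read an EC80 dopamine stimulus is given and fluorescence is recorded for 3 more min.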
D2 ag-1: agonists of human D2 dopamine receptor. HEK293 T-REx D2 cells, calcium flux agonist mode. activation, % at 2 µM. 340,000 compounds, 0.53% hits;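 active means activation over 3 SD above normal in the single-dose calcium agonist read, cut at about 30% in these data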; further: 0% is about no effect
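Agonism is scored from calcium flux in a force-coupled, inducible HEK293 cell line expressing D2, read kinetically for 180 s after compound addition against dopamine controls.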
D2 PAM-1: potentiates the human D2 dopamine receptor allosterically. P14416. DiscoveRx D2 beta-arrestin cells, luminescence, 90 min; 100% = 57 uM dopamine signal. potentiation, % (no concentration beside the values). 360,000 compounds, 0.23% hits; in the data active means potentiation above about 50%; inconclusive means mostly about 30% to 49%
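D2 cells co-treated with compound plus 50 nM dopamine (EC20) for 90 min at 37 deg C to detect potentiation. Beta-arrestin recruitment was read as enzyme-fragment luminescence after 1 h at ambient temperature. Full response was set by 57 uM dopamine.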
D2 ag-2: human D2 receptor agonism in beta-arrestin assay | 360,000 compounds, 0.084% hits | DiscoveRx PathHunter D2 beta-arrestin, luminescence, 90 min; 100% = 57 uM dopamine signal | AID 624465 | activation, % (concentration not given with the values); in the data active means activation above about 40%; inconclusive means between about 15% and that limit
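Agonist mode: compounds alone added to overnight-plated D2 PathHunter cells for 90 min at 37 C, with 57 uM final dopamine (EC100) defining full response. Beta-arrestin recruitment detected by chemiluminescent reagent, read after 1 h at ambient temperature.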
D2 PAM-2: positive allosteric modulators of human D2 dopamine receptor; P14416; HEK293 T-REx D2, calcium flux, EC20 dopamine potentiation; potentiation, % at 10 µM; 340,000 compounds, 0.34% hits; AID 485347;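 active means potentiation over 3 SD above the plate norm, cut at about 30% in these data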; further: 0% is about no effect
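Calcium flux readout, no-wash dye, 1 read/s. Inducible HEK293 Trex D2 line, overnight 30 C. Compound alone 180 s (agonist flags), then EC20 dopamine, another 180 s to score potentiation.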
D3 arrestin ag: confirmation of human D3 dopamine receptor agonists, beta-arrestin | shares compounds with D2 ag-1 | DiscoveRx D3 beta-arrestin cells, luminescence, 90 min | Potency, µM (highest dose often 76.9 µM), for inactives: at the highest dose activation, hits mostly activators | 2,300 compounds, 4% hits;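 further: potency means the concentration at half of the fitted maximal effect; 100% = dopamine control response; nearly all actives have a fitted effect of over 70% in size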
Target sequence (P35462 whole entry, looked up): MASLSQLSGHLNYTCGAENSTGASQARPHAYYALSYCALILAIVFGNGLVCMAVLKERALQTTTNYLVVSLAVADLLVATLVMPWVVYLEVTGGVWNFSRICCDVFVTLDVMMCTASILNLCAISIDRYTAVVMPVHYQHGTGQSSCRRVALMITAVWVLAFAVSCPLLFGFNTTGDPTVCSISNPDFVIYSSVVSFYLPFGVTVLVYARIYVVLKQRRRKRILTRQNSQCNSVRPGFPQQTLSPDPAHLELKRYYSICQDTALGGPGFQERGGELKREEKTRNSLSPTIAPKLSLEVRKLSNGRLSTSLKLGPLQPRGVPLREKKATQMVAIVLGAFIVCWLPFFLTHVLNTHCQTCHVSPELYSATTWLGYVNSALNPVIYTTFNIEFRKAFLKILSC
D2 ag-3: activates human D2 dopamine receptor in D3 counterscreen. shares compounds with D2 ag-1. DiscoveRx PathHunter D2 beta-arrestin, luminescence, 90 min; response scale: percent relative to full dopamine signal. Potency, µM (titrated, usually from 76.9 µM), for inactives: at the highest dose activation, hits mostly activators. 2,300 compounds, 5.9% hits. AID 720507; further: potency means the concentration at half of the fitted maximal effect; % of control where 0% means no effect; nearly all actives have a fitted effect of over 70% in size
Numbers without * were called inactive; ? = inconclusive; . = no result given. Unless noted, the call rests on the fitted dose curve; in most records, active means well fitted activation curve with a large enough effect; inconclusive means small, poorly fitted or top-dose-only effect; inactive means flat fitted curve, though single readings scatter.

SMILES	D2 antagonist	D2 ag-1	D2 PAM-1	D2 ag-2	D2 PAM-2	D3 arrestin ag	D2 ag-3
CC(=O)N1CCc2c(sc3c2c(=O)n(-c2ccccc2)c(=O)n3Cc2cccc(C(F)(F)F)c2)C1	.	3.0	.	.	13.6	.	.
CCc1ccc(NC(=O)C2CC(=O)N=C(N)S2)cc1 (configuration not stated)	8.7	0.4	-7.8	-0.9	1.9	.	.
COc1ccc(CC(=O)NCC(c2cccs2)S(=O)(=O)c2ccc(Cl)cc2)cc1 (configuration not stated)	.	0.2	.	.	-2.3	.	.
Cc1ccc(C(=O)N2c3nc(-c4ccco4)nn3C3(CCCCC3)[C@@H]3CCCC[C@@H]32)cc1	.	0.8	.	.	-5.2	.	.
O=S(=O)(c1ccc(OCC(O)CN2CCN(c3ccc(F)cc3)CC2)cc1)N1CCOCC1 (configuration not stated)	66.8*	75.9*	-10.2	13.4	-17.3	8.3%	?
CC(Oc1ccc(F)cc1)C(=O)Nc1cc(-c2ccc(F)c(F)c2)no1 (configuration not stated)	.	-1.4	.	.	-1.3	.	.
Cc1ccc(NC(=O)COc2coc(CN3CCN(Cc4ccccc4)CC3)cc2=O)cc1	3.9	-1.3	-7.0	3.7	11.3	.	.
O=C(Cn1ccc2ccccc2c1=O)N1CCN(Cc2ccc3c(c2)OCO3)CC1	0.2	30.2*	-3.8	-3.6	-9.3	2.7%	9.1%
Cc1ccc(OCC(=O)N(Cc2ccco2)Cc2ccco2)cc1C	.	-1.2	.	.	.	.	.
COCCCNC(=O)c1c(NC(=O)Cc2coc3c(C)c(C)ccc23)sc2c1CCCC2	.	-0.6	.	.	8.1	.	.
COc1cccc(CNC(=O)c2ccc(CSc3nc4ccncc4n3Cc3cccc(C)c3)cc2)c1	.	0.9	.	.	-8.6	.	.
COc1ccc(S(=O)(=O)N2CCN(CC(O)CN3CCOCC3)CC2)cc1 (configuration not stated)	-9.8	0.0	-3.4	-3.8	19.8	.	.
O=C(CN1CCN(c2ccccn2)CC1)NC1CCCC1	8.7	24.2	-7.7	6.6	-9.2	-13.1%	10.8%
FC(F)Sc1ccc(NC(=S)N2CCN(c3ccccn3)CC2)cc1	-14.4	30.6*	-5.6	2.2	0.8	?	?
CCCC(C)C(=O)Nc1ncc(S(=O)(=O)c2ccc([N+](=O)[O-])cc2)s1 (configuration not stated)	18.6	23.0	11.4	14.3	9.6	?	24.0%
CCc1ccccc1NC(=O)c1ccc2[nH]c(C)c(C)c2c1	.	3.7	.	.	-4.7	.	.
O=C(c1cccs1)N1CCC(N2CCN(c3ccccc3)CC2)CC1	54.2*	85.2*	1.4	?	-24.5	7.08µM*	?
CC(NC(=O)c1sc2ncccc2c1-n1cccc1)c1ccccc1 (configuration not stated)	.	-0.5	.	.	-2.5	.	.
Fc1ccccc1N1CCN(CC2CCCCC2)CC1	88.8*	14.7	-2.2	0.6	-17.9	19.2%	22.8%
COc1ccc(N(C)S(=O)(=O)c2cccc(C(=O)N3CCN(Cc4ccc5c(c4)OCO5)CC3)c2)cc1	-3.5	58.4*	-11.6	6.4	-15.5	2.8%	10.7%
CN(Cc1ccon1)C(=O)C1CCN(C2CCN(CCCc3ccccc3)CC2)CC1	19.5	48.9*	-13.4	-0.2	-11.5	-3.5%	24.1%
Cc1nn(C)c(C)c1CCC(=O)N1CCCC(Nc2ccc(C(C)C)cc2)C1 (configuration not stated)	-24.3	0.5	-7.2	-0.6	36.2*	.	.
O=C(Nc1ccc2oc(-c3ccccc3)nc2c1)c1cc(-n2cnnc2)ccc1Cl	.	.	-0.5	4.1	.	.	.
N/C(=N\OC(=O)c1ccc([N+](=O)[O-])cc1)c1cccnc1	-2.6	-0.3	28.6	8.9	4.7	.	.
NNC(=O)CCn1nnc2ccccc21	.	.	-24.7	4.0	-4.0	-7.3%	-2.7%

Screening results (PubChem)
